Assay results published in PubChem BioAssay AID1159580 (chemical genetic matrix, 2015).
Out of some 5,500 compounds screened, about 2,000 (36%) were called active. Inconclusive results (about 18%) are left out. Rule as the data show it: active = normalized growth mostly below about 0.91 (no sharp cut-off); inconclusive = no clear call, values can overlap the other calls; inactive = mostly above about 0.92. The list shows a part of the results.

Assay: chemical genetic growth profiling, strain panel (AID 1159580);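 also: tested at 20 µM; growth read once vehicle control cultures reached saturation at 30 °C; 1 = growth at the plate median or of vehicle wells; lower values mean less growth of the strain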
Conditions: S. cerevisiae deletion strains, growth OD

Measured: normalized growth

CCn1cnc2c(Nc3cccc(Cl)c3)nc(N[C@@H]3CCCC[C@@H]3N)nc21
inactive: locus YAL013W, strain DEP1, active compounds read low 0.985 | locus YAL040C, strain CLN3, active compounds read low 1.02 | locus YCL061C, strain MRC1 (second series), active compounds read low 0.998 | locus YDR363W, strain ESC2, active compounds read low 0.993 | locus YER002W, strain NOP16, active compounds read low 1.03 | locus YGR078C, strain PAC10, active compounds read low 1.01 | locus YGR229C, strain SMI1, active compounds read low 0.993 | locus YMR263W, strain SAP30, active compounds read low 1 | locus YNL175C, strain NOP13, active compounds read low 1.08 | locus YNL224C, strain SQS1, active compounds read low 1.04 | locus YOR083W, strain WHI5 (second series), active compounds read low 0.991 | locus YPL241C, strain CIN2, active compounds read low 1.01
